Screening data as filed in PubChem BioAssay.
ROMK mod – ROMK potassium channel modulators, primary screen, cell-based, thallium flux, MLSMR library; ATP-sensitive inward rectifier potassium channel 1 (Homo sapiens), P48048; Tet-inducible ROMK, thallium flux fluorescence; actives lie on both sides; B-score at 10 µM; 130,000 tested, 2% active; AID 1918, 2009;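 active means signal ratio slope over the read window, or its plate-corrected B-score, at least 3 SD from the plate mean, either direction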;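 further: B-score of the F/F0 ratio slope over 7 to 12 s after thallium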
p97 inhibitor – inhibitors of human p97 ATPase, primary screen, biochemical; Transitional endoplasmic reticulum ATPase (Homo sapiens), P55072; recombinant p97 ATPase, Kinase-Glo ATP luminescence, 3 h; inhibition, % at 8 µM; 220,000 tested, 0.42% active; in the data active means inhibition above about 15%
Target sequence (P55072 whole entry, looked up): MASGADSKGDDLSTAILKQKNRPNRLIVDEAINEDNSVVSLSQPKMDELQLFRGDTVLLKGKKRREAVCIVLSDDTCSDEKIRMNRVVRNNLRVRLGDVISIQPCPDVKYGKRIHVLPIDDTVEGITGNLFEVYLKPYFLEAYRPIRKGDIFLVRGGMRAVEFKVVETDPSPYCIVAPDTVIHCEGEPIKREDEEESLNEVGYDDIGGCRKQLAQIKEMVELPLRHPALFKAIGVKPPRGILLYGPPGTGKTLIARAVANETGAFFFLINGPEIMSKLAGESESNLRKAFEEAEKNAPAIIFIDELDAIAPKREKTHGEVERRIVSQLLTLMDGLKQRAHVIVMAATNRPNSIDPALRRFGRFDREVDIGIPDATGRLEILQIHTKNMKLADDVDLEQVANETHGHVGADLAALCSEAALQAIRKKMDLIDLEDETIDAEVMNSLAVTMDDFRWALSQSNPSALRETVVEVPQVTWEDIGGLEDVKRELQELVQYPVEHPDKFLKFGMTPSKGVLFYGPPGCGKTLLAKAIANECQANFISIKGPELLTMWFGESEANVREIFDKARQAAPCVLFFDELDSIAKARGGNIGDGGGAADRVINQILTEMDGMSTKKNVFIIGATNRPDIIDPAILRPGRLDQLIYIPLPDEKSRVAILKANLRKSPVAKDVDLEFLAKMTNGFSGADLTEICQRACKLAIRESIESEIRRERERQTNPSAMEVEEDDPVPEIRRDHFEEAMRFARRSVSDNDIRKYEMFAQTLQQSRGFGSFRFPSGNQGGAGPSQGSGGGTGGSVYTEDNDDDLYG
Insulin prom inh – inhibitors of insulin promoter-driven GFP, primary screen, imaging, TRM-6 cells (human fetal islet line), eGFP reporter, cell count; reporter expression induced with tamoxifen; inhibition, % at 2 µM; 130,000 tested, 0.9% active; AID 1273, 2008;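 active means inhibition above the mean plus 3 SD, with well images judged a real hit on visual review, cut at about 60% in these data, passing the limit was not always enough; inconclusive means inhibition over the cutoff but images rejected on review; inactive means inhibition not above the cutoff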
HCT116 PTEN-null – growth suppression of PTEN-null HCT116, primary screen, cell-based, CellTiter-Glo | HCT116 PTEN-null viability, 60 h; hits give low values | viability, % at 10 µM | 140,000 tested, 1.2% active | AID 827, 2007;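 active means viability at or below a set limit, 4 SD under the median of all tested compounds, cut at about 3.7% in these data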;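 further: PTEN knockout HCT116 line with beta catenin targeted HCT116 as companion control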
L major viab – Leishmania major promastigote growth inhibition, primary screen; 200,000 tested, 9% active; AID 1063, 2008; Leishmania major promastigotes, resazurin fluorescence viability; inhibition, % at 10 µM; in the data active means inhibition above about 50%;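 further: promastigotes grown with compound for 44 hours at 28 °C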
HCT116 bCat-KO – primary screen for growth suppressors in beta-catenin knockout HCT116 cells (colon tumor, human). 140,000 tested, 1.5% active. viability, % at 10 µM. HCT116 beta-catenin knockout viability, CellTiter-Glo, 60 h; hits give low values. AID 818, 2007;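 active means viability at or under a set limit, the compound median less 4 SD, cut at about 6% in these data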
Large screens that a line does not name were inactive. This is a sample that favours compounds with a hit; in the whole collection about 10% have one here.

O=C1C(Cl)=C(Nc2ccccc2)C(=O)c2ccccc21	HCT116 PTEN-null 1.0, HCT116 bCat-KO 1.1
CCN(CC)CCOc1ccc(Br)cc1	none (no result: ROMK mod)
CC1CCN(C2=C(NS(=O)(=O)c3ccccc3)C(=O)c3ccccc3C2=O)CC1	none (no result: ROMK mod, Insulin prom inh, HCT116 PTEN-null, L major viab, HCT116 bCat-KO)
Cc1ccc(S(=O)(=O)N2CCN(C(=O)CSc3nc4ccccc4o3)C2)cc1	none (no result: ROMK mod, Insulin prom inh)
O=C(CN1CCN(c2ccc(Cl)cc2)CC1)Nc1ccc(F)cc1	none (no result: ROMK mod)
COc1cccc(NC(=O)N2CCCC2C(=O)NCc2ccccc2)c1 (stereo unspecified)	none (no result: ROMK mod, HCT116 PTEN-null, HCT116 bCat-KO)
CCCn1c(SCC(=O)c2c(C)[nH]c(C)c2C(=O)OCC)nc2ccccc21	L major viab 64 (no result: ROMK mod)
COCC(=O)Nc1ccccc1Br	L major viab 54
O=C(C1=C[C@H](C2CCCCC2)C[C@H](OCCCCO)O1)N1CCN(Cc2ccc3c(c2)OCO3)CC1	L major viab 97 (no result: ROMK mod, Insulin prom inh, HCT116 PTEN-null, HCT116 bCat-KO)
O=C(NC1CCCCC1)C(c1cccnc1)N(CCc1ccccc1)C(=O)Cc1cccs1 (stereo unspecified)	L major viab 94.5 (no result: ROMK mod)
COC1=C(Nc2ccccc2)C(=O)c2ccccc2C1=O	none
COC(=O)Cc1c[nH]c2cccc(OCC(O)CN(Cc3ccc([N+](=O)[O-])cc3)C(C)(C)C)c12 (stereo unspecified)	none (no result: ROMK mod)
CC(C)c1ccccc1OCCCCCNCCO	L major viab 91 (no result: Insulin prom inh)
OCCN1CCN(CC(O)COc2ccc3c(c2)OCO3)CC1 (stereo unspecified)	none (no result: ROMK mod)
Clc1cccc(CNCCNCc2cccc(Cl)c2)c1	L major viab 75.4 (no result: HCT116 PTEN-null, HCT116 bCat-KO)
Cn1c(N)c(C(=O)COC(=O)c2ncc(Cl)c(Cl)c2Cl)c(=O)n(C)c1=O	none (no result: HCT116 PTEN-null, HCT116 bCat-KO)
CCOc1cc(C2CC(=O)c3c(ccc4ccccc34)N2)ccc1O (stereo unspecified)	none (no result: Insulin prom inh)
OC1C2CN3CCN(C2)CC1(Cc1ccccc1)C3 (stereo unspecified)	HCT116 PTEN-null 0.7, HCT116 bCat-KO 1.4 (no result: ROMK mod)
CNC(=S)Nc1cc(Cl)ccc1Oc1ccccc1	none
O=C(CC(=O)c1cc(Cl)ccc1O)c1ccccc1	L major viab 99 (no result: ROMK mod)
Cc1ccc2[nH]c(=O)c(CN(Cc3ccc4c(c3)OCO4)Cc3nnnn3C3CCCC3)cc2c1	L major viab 63.7 (no result: ROMK mod, Insulin prom inh)
COC(=O)/C(=C1/Oc2ccc(C)cc2S1)C(F)(F)F	none (no result: Insulin prom inh)
CCCN(Cc1nnc(-c2ccccc2Cl)o1)C(=O)c1cc([N+](=O)[O-])cc([N+](=O)[O-])c1	L major viab 98 (no result: HCT116 PTEN-null, HCT116 bCat-KO)
O=C(NCCOC12CC3CC(CC(C3)C1)C2)c1cccc(Br)c1	L major viab 94
CCSCc1nc2ccccn2c1Br	Insulin prom inh 76.5 (no result: HCT116 PTEN-null, HCT116 bCat-KO)
O=C(c1ccc(C(F)(F)F)cc1)N1CCC(=O)N(C(COCc2ccccc2)Cc2ccccc2)CC1 (stereo unspecified)	none
O=C1c2cccc(OCC(=O)N3CCCc4ccccc43)c2CCN1Cc1cccnc1	none (no result: Insulin prom inh, HCT116 PTEN-null, HCT116 bCat-KO)
C[C@@H](C(=O)OCn1nnc2ccccc2c1=O)N1C(=O)C2CCCCC2C1=O (stereo partly specified)	none (no result: ROMK mod, HCT116 PTEN-null, HCT116 bCat-KO)
Cc1ccc2[nH]c3c(N4CCN(Cc5ccccc5)CC4)ncnc3c2c1	L major viab 56.9 (no result: Insulin prom inh)
Cc1ccc(NC(=O)COc2cccc(/C=C3\SC(=S)N(CCC(=O)O)C3=O)c2)cc1Cl	none (no result: ROMK mod, Insulin prom inh, HCT116 PTEN-null, L major viab, HCT116 bCat-KO)
COc1ccccc1/C=N/Nc1cc(C)nc(N2CCOCC2)n1	none (no result: ROMK mod, Insulin prom inh, HCT116 PTEN-null, L major viab, HCT116 bCat-KO)
CC(C)OC(=O)c1ccc(NC(=O)Cn2c(-c3nonc3N)nc3ccccc32)cc1	L major viab 50.6 (no result: ROMK mod)
Cc1[nH]c(=O)cc2ccccc12	none (no result: Insulin prom inh)
CCOC(=O)N/N=C(\C)c1ccc(OC(F)F)cc1OC(F)F	none (no result: ROMK mod, Insulin prom inh)
O=[N+]([O-])c1c(N2CCN(CCO)CC2)nc2ccccn12	none (no result: ROMK mod, Insulin prom inh, HCT116 PTEN-null, L major viab, HCT116 bCat-KO)
CCCCN(CC(=O)NCCOC)C(=O)Cn1nnc2ccccc21	none (no result: Insulin prom inh, HCT116 PTEN-null, HCT116 bCat-KO)
Cc1n[nH]c(C)c1N1C(=O)c2cccc3c(N4CCCCCC4)ccc(c23)C1=O	none (no result: ROMK mod, Insulin prom inh)
Cc1ccc(-c2nc(NCc3ccco3)c3ccccc3n2)cc1	L major viab 100 (no result: ROMK mod)
CCC(C)c1ccccc1OCCCCN1CCCC1 (stereo unspecified)	L major viab 99
C=CCN(CC=C)CCOc1ccc(OC(C)C)cc1	none (no result: HCT116 PTEN-null, HCT116 bCat-KO)
COc1cccc2sc(Nc3nc4ccc(NC(C)=O)cc4s3)nc12	L major viab 85
CCOc1nc(NC2CCCCC2)nc(NC(C)(C)C)n1	Insulin prom inh inconclusive, L major viab 78
COc1ccc(Cl)cc1S(=O)(=O)N1CCCC1=O	none (no result: HCT116 PTEN-null, HCT116 bCat-KO)
CCOC(=O)N1CCN(C(=O)CSCc2ccc(C)cc2)CC1	none (no result: ROMK mod)
Cc1cccc(C)c1NC(=O)Nc1ccc(S(N)(=O)=O)cc1	none (no result: ROMK mod, Insulin prom inh, HCT116 PTEN-null, L major viab, HCT116 bCat-KO)
COc1ccc(C2C3=C(CC(C)(C)CC3=O)Nc3cc4c(cc32)OCO4)cc1 (stereo unspecified)	L major viab 99 (no result: ROMK mod)
CCN(CC)CCCNC1=C(Cl)C(=O)c2ccccc2C1=O	L major viab 100 (no result: Insulin prom inh, HCT116 PTEN-null, HCT116 bCat-KO)
CCCN(CCC)S(=O)(=O)c1ccc(NC(=O)COc2ccccc2)cc1	L major viab 98
O=S(=O)(NCC(c1cccnc1)N1CCN(c2ccc(F)cc2)CC1)c1ccc(F)cc1 (stereo unspecified)	L major viab 91 (no result: ROMK mod, Insulin prom inh)
CC(=O)Nc1cc(Cl)ccc1OS(=O)(=O)c1ccc(C)cc1	none
CCCCN1C(=O)/C(=C2\SC(N3CCCCC3)=NC2=O)c2ccccc21	L major viab 51 (no result: ROMK mod)
CCOc1ccc2[nH]c3c(N4CCN(c5ccccn5)CC4)ncnc3c2c1	Insulin prom inh 87.5 (no result: ROMK mod)
O=S(=O)(NCC(c1cccnc1)N1CCN(c2ccccc2F)CC1)c1cccs1 (stereo unspecified)	L major viab 78 (no result: ROMK mod, Insulin prom inh)
CC(=O)NNc1cc(N2CCOCC2)nc(N2CCOCC2)n1	none (no result: Insulin prom inh, HCT116 PTEN-null, HCT116 bCat-KO)
OCCNCCOCCOc1ccccc1-c1ccccc1	L major viab 62
COC(=O)CCCCCCCCCC[N+]1(C)CCCCC1	none
COc1ccc(C2c3c(-c4ccccc4O)n[nH]c3C(=O)N2Cc2ccco2)cc1 (stereo unspecified)	none (no result: Insulin prom inh, HCT116 PTEN-null, L major viab, HCT116 bCat-KO)
Cc1ccc(C(=O)Nc2ccccc2C(=O)NC(C(=O)O)C(C)C)cc1 (stereo unspecified)	HCT116 PTEN-null 0.8, HCT116 bCat-KO 0.5 (no result: ROMK mod)
O=C(Nc1ccccn1)c1ccc(S(=O)(=O)c2ccc(Cl)cc2)cc1	L major viab 76 (no result: HCT116 PTEN-null, HCT116 bCat-KO)
CCOC(=O)c1c(NC(=O)CN2C(=O)NC3(CCCCC3C)C2=O)sc(C)c1C (stereo unspecified)	none
COC(=O)NCC(c1cccnc1)N1CCN(c2ccccc2OC)CC1 (stereo unspecified)	L major viab 70
